In one assay the test system is Tov112D. Description: Primary qHTS to identify gynecologic anti-cancer compounds using libraries of approved drugs and bioactive compounds (AID 1345084). Note: % is set by controls: 0 for no effect and ±100 for the full control effect; nearly all actives have a fitted effect of over 55% in size. The note with it: Gynecologic cancer cell panel viability, ATPlite luminescence, 48 h; series mostly up to 57.5 µM. The procedure, abridged:
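Luminescence from the ATPlite ATP-monitoring reagent indicates viable cell number; lower signal means cytotoxicity. Cells received compound 16 h after seeding and were exposed for 48 h across five concentrations.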

Assay [1] can be described thus: Drug repurposing screens with cells derived from glioblastoma tumor samples (AID 1345199). For activity, negative = cell killing: % is set by controls: 0 for no effect and ±100 for the full control effect. Note: nearly all actives have a fitted effect of over 40% in size. Note: potency is the fitted concentration of half-maximal effect. The note with it: GBM patient neurospheres viability, ATP luminescence, 48 h. A digest of the protocol: (§1)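 Primary testing used CD133+ neurospheres from four GBM patients, seven concentrations, 48 h exposure and ATP-based viability; confirmation added three slower-growing patient lines.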

The next assay deals with astro. The assay is described as above. The following applies: viability, ATP luminescence, 48 h; series mostly up to 45.9 µM. The procedure, abridged:
as §1

Assay [2] has as its target Nuclear receptor subfamily 1 group I member 2 (Rattus norvegicus) (UniProt Q9R1A7). Nature of the assay: qHTS assay for small molecule activators of the rat pregnane X receptor (rPXR) signaling pathway (AID 651751; call rule not given here; note: 0% is about no effect). The following applies: rPXR reporter cells, luciferase (One-Glo), 24 h. (In qHTS, concentration-response curves come from the screen itself.)
Assay [3] in a line: qHTS assay for small molecule activators of the human pregnane X receptor (PXR) signaling pathway (AID 720659; call rule not given here; note: 0% is about no effect). The note with it: DPX-2 HepG2 CYP3A4-luciferase, 24 h; series mostly up to 92.3 µM.
The mark [4] stands for this setting: at 20 µM (top of the series), tumour line C.
The mark [5] stands for this setting: at 21.2 µM (top of the series), tumour line B.
The mark [6] stands for this setting: at 21.2 µM (top of the series), tumour line D.
[7] abbreviates: at 21.3 µM (top of the series), tumour line A.
[8] abbreviates: at 45.9 µM (top of the series), tumour line B.
The mark [9] stands for this setting: at 45.9 µM (top of the series), tumour line D.
[10] abbreviates: at 46 µM (top of the series), tumour line A.
[11] abbreviates: at 46.1 µM (top of the series), tumour line C.

The source of these data is PubChem BioAssay (NCATS).

“And” between values parts separate entries of the source, which are not always exact repeats. Identical values can stand only once. Unmarked numbers belong to inactive results. Results filed as inconclusive are left out. Where a structure was tested more than once in an assay, its records may differ in their call. The source made the active and inactive calls. Unless noted, calls come from the whole dose curve; as a rule, active = well fitted curve in the direction sought with a large enough effect; inconclusive = small, poorly fitted or top-dose-only effect, or another doubt; inactive = no such curve, though single readings can be large; an effect the other way counts as inactive or inconclusive.

Sequence of Nuclear receptor subfamily 1 group I member 2 (Rattus norvegicus) (Q9R1A7 whole entry, looked up): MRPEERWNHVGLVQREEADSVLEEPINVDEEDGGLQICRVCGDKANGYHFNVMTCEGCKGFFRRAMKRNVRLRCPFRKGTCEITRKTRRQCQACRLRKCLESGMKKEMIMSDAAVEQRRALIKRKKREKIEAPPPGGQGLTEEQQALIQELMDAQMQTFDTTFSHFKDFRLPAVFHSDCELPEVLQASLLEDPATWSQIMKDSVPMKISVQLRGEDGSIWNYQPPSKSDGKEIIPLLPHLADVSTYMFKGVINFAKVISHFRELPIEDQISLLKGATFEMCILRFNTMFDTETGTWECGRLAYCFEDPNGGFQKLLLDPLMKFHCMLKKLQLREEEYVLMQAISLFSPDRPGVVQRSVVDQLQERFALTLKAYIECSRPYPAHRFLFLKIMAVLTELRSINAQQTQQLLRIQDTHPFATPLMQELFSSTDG

For the compound `CN(C)c1nc(N(C)C)nc(N(C)C)n1`, the Potency entry in the assay with Tov112D and in the assay on astro was “inactive” in each case. Moreover, the activity, negative = cell killing is 0.771% in assay [1] (setting [4]), -14% in assay [1] (setting [5]), -14.3% in assay [1] (setting [6]) and -32% in assay [1] (setting [7]).

Turning to `OCCN(CCO)c1nc(N2CCCCC2)c2nc(N(CCO)CCO)nc(N3CCCCC3)c2n1`, the Potency result in the assay on Tov112D and in the assay on astro was “inactive” in each case. Also, the activity, negative = cell killing is -2.66% in assay [1] (setting [8]), -18.5% in assay [1] (setting [9]), -9.97% in assay [1] (setting [10]) and 1.47% in assay [1] (setting [11]).

As to `CN(C)CCOC(c1ccccc1)c1ccccc1`, the Potency entry in the assay with Tov112D was “inactive”. For the same compound, the activity, negative = cell killing is 0.893% in assay [1] (setting [8]); 1.4% in assay [1] (setting [9]); 1.73% and -22.4% in assay [1] (setting [11]). Further, in assay [1] (tumour line A), the Potency was 22.4 µM (active) and 12.6 µM (active). The max response in assay [2] was 2.67%.

Consider `NCCCCCC(=O)O`, for which the Potency result in the assay on Tov112D and with astro was “inactive” each time. Also, the activity, negative = cell killing was 16.3% in assay [1] (setting [4]), -4.6% in assay [1] (setting [5]), -5.09% in assay [1] (setting [6]) and -27.1% in assay [1] (setting [7]).

For the compound `Nc1nnc(-c2cccc(Cl)c2Cl)c(N)n1`, the Potency result in the assay with Tov112D and with astro was “inactive” throughout. For the same compound, the activity, negative = cell killing in assay [1] (setting [8]) is -10.9%; in assay [1] (setting [9]), -13.4%; in assay [1] (setting [10]) it was -13.9%; in assay [1] (setting [11]), -25.4%.

For `CN(C)C(=N)N=C(N)N`, the Potency result with Tov112D and in the assay with astro was “inactive” in each case. Further, the activity, negative = cell killing in assay [1] (setting [4]) is -29.3%; in assay [1] (setting [5]), -4.74%; in assay [1] (setting [6]), -25.1%; in assay [1] (setting [7]), -0.697%.

Take `CC[N+](CC)(CC)CCOc1cccc(OCC[N+](CC)(CC)CC)c1OCC[N+](CC)(CC)CC`: the Potency result with Tov112D was “inactive”. Further, the activity, negative = cell killing in assay [1] (setting [8]) is -15.6%; in assay [1] (setting [9]), -21.5%; in assay [1] (setting [10]) it was -28%; in assay [1] (setting [11]), -0.854%.

As for `NCCS(=O)(=O)O`, the Potency entry in the assay with Tov112D and in the assay on astro was “inactive” in each case. For the same compound, the activity, negative = cell killing in assay [1] (setting [8]) is -27.3%; in assay [1] (setting [9]) it was -0.425%; in assay [1] (setting [10]), 17.9%; in assay [1] (setting [11]) it was -20.3%.

In the case of `COc1ccc2c(c1)c(CC(=O)O)c(C)n2C(=O)c1ccc(Cl)cc1`, the Potency result with Tov112D and in the assay with astro was “inactive” throughout. Besides, the activity, negative = cell killing was -14.6% in assay [1] (setting [8]), -6.82% in assay [1] (setting [9]), -26.1% in assay [1] (setting [10]) and -12.3% in assay [1] (setting [11]). The max response in assay [2] was -2.59% and -3.57%. Further, the compound was called inactive in assay [3].

Take `CCOC(=O)Nc1ccc(NCc2ccc(F)cc2)nc1N`: the Potency result in the assay on Tov112D and in the assay with astro was “inactive” each time. Moreover, the activity, negative = cell killing was -10.5% and -16.1% in assay [1] (setting [8]); -21.3% and 3.4% in assay [1] (setting [9]); 4.51% in assay [1] (setting [11]). Moreover, the Potency in assay [1] (tumour line A) was 10 µM (active).

As for `CC1(C)O[C@H]2CC(=O)OC[C@]23[C@H]2CC[C@@]4(C)[C@H](c5ccoc5)OC(=O)[C@H]5O[C@]54[C@]2(C)C(=O)C[C@@H]13`, the Potency entry in the assay on Tov112D and with astro was “inactive” in each case. For the same compound, the activity, negative = cell killing is -1.56% in assay [1] (setting [8]), -7.18% in assay [1] (setting [9]), -18.9% in assay [1] (setting [10]) and 3.51% in assay [1] (setting [11]).

As for `NC(CO)C(=O)NNCc1ccc(O)c(O)c1O` (stereo not given), the Potency result with Tov112D and with astro was “inactive” throughout. Besides, the activity, negative = cell killing is -5.28% in assay [1] (setting [8]), -22% in assay [1] (setting [9]), -18.9% in assay [1] (setting [10]) and 12.3% in assay [1] (setting [11]).

As for `CC(C)NCC(O)COc1ccc(CCOCC2CC2)cc1` (stereo not given), the Potency entry in the assay on Tov112D and in the assay on astro was “inactive” in each case. Further, the activity, negative = cell killing in assay [1] (setting [8]) is -17.4%; in assay [1] (setting [9]) it was -21.3%; in assay [1] (setting [11]) it was -27.5%. Besides, in assay [1] (tumour line A), the Potency is 17.8 µM (active).

`CS(=O)(=O)Nc1ccc([N+](=O)[O-])cc1Oc1ccccc1`: the Potency result in the assay with Tov112D and with astro was “inactive” in each case. The activity, negative = cell killing is 19.5% in assay [1] (setting [4]), -19.6% in assay [1] (setting [5]), -29.6% in assay [1] (setting [6]) and -28.2% in assay [1] (setting [7]).

As to `COc1cc2nc(N3CCN(C(=O)C4COc5ccccc5O4)CC3)nc(N)c2cc1OC` (stereo not given), the Potency result in the assay on Tov112D is “inactive”. Moreover, the activity, negative = cell killing was -16.3% in assay [1] (setting [8]), -29.3% in assay [1] (setting [9]) and -17.1% in assay [1] (setting [11]). Besides, the Potency in assay [1] (tumour line A) was 11.2 µM (active).

Consider `O=C(c1ccc(OCCN2CCCCC2)cc1)c1c(-c2ccc(O)cc2)sc2cc(O)ccc12`, for which the Potency entry in the assay on Tov112D was “inactive”. The Potency with astro was 17.8 µM (active).

For the compound `CCOC(=O)C(C)(C)Oc1ccc(Cl)cc1`, in the assay on Tov112D, the Potency entry is “inactive”. The activity, negative = cell killing in assay [1] (setting [8]) is -9.66%; in assay [1] (setting [9]), -5.13%; in assay [1] (setting [11]), 5.62%. The max response in assay [2] was 2.24%. For the same compound, the call in assay [3] was inactive.

In the case of `C[C@](N)(Cc1ccc(O)c(O)c1)C(=O)O`, the Potency result with Tov112D and in the assay with astro was “inactive” throughout. The activity, negative = cell killing was -10.5% in assay [1] (setting [8]), -4.46% in assay [1] (setting [9]) and 1.22% in assay [1] (setting [11]). Further, the max response in assay [2] is -1.2%. Also, in assay [3], the outcome was inactive.

As for `CCCNCC(O)COc1ccccc1C(=O)CCc1ccccc1` (stereo not given), the Potency entry in the assay on Tov112D and in the assay on astro was “inactive” each time. Also, the activity, negative = cell killing in assay [1] (setting [11]) is 27.1%. The Potency in assay [1] (tumour line A) is 7.08 µM (active).

On to `Cc1cn([C@H]2C[C@H](N=[N+]=[N-])[C@@H](CO)O2)c(=O)[nH]c1=O`, for which the Potency result with Tov112D and in the assay on astro was “inactive” throughout. Besides, the activity, negative = cell killing is -5.14% and -10.6% in assay [1] (setting [8]); -11% and -22.6% in assay [1] (setting [9]); -8.55% and -21.3% in assay [1] (setting [11]). For the same compound, the max response in assay [2] is -4.33% and 1.62%.

For the compound `COc1ccccc1OCCNCC(O)COc1cccc2[nH]c3ccccc3c12` (stereo not given), the Potency result in the assay on Tov112D and with astro was “inactive” in each case. The activity, negative = cell killing in assay [1] (setting [11]) was 3.12%. For the same compound, in assay [1] (tumour line A), the Potency is 11.2 µM (active).

On to `CN(Cc1cnc2nc(N)nc(N)c2n1)c1ccc(C(=O)N[C@@H](CCC(=O)O)C(=O)O)cc1`, for which the activity, negative = cell killing was 5.57% in assay [1] (setting [8]), 3.85% in assay [1] (setting [9]), 1.95% in assay [1] (setting [10]) and -0.888% in assay [1] (setting [11]). Further, the max response in assay [2] is -4.55%. Also, in assay [3], the compound was classed as inactive.
